Most compounds without a hit are left out; they make up all but 2.6% or so of the library.
Rce1 inh: yeast Rce1p protease inhibitors, primary screen, biochemical, fluorescence, cell-free homogeneous. calls only. yeast membranes, quenched prenylated peptide cleavage fluorescence. CAAX prenyl protease 2 (Saccharomyces cerevisiae (strain ATCC 204508 / S288c)), Q03530. AID 2563, 2010. hit rate 0.27% among 290,000;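 active means fall in fluorescence gain of 50% or more versus controls, with final raw signal at or below 3038400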
Target sequence (Q03530 whole entry, looked up): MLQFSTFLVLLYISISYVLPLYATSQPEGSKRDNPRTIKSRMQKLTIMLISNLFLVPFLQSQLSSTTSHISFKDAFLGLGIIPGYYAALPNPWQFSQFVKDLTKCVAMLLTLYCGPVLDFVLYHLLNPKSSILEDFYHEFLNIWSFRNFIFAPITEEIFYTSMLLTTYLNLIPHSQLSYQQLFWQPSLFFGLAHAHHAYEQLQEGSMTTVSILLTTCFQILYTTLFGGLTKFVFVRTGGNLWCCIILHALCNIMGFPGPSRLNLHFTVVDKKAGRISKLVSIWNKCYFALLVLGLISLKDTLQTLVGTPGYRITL
Granule exo inh: LAMP-1 surface exposure blockers, TALL-104 cells – cell-based, flow cytometry, MLPCN library, primary screen. TALL-104 LAMP-1 surface exposure; cells stimulated with thapsigargin and PMA. inhibition, % at 10 µM. hit rate 0.66% among 360,000;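 active means inhibition above about 55%, limit read from the data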
PfM18AAP inh-1: PfM18AAP inhibitors, malaria aminopeptidase, primary screen, biochemical, QFRET, recombinant enzyme; M18 aspartyl aminopeptidase (Plasmodium falciparum 3D7); AID 1822, 2009; hit rate 1.2% among 290,000; H-Glu-NHMec fluorogenic cleavage; inhibition, % at 7.35 µM;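 active means inhibition above the campaign mean inhibition over all tested compounds plus 3 SD, cut at about 28% in these data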
Platelet DG rel: inhibitors of platelet dense granule secretion, primary screen, cell-based, MLPCN, human platelets | inhibition, %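 (compounds screened at 7.5 µM in platelet-rich plasma)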 | hit rate 0.22% among 300,000 | human platelet-rich plasma, SFLLRN dense granule ATP release, luminescence;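 active means mean replicate score, as percent of positive control, at or above 50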
ABHD5 PLIN5 PPI: ABHD5-PLIN5 interaction inhibitors, primary screen, cell lysate, split luciferase complementation, luminescence. hit rate 0.78% among 360,000. inhibition, % at 4 µM. Split G. princeps luciferase complementation, 4 h. Perilipin-5 (Homo sapiens) + 1-acylglycerol-3-phosphate O-acyltransferase ABHD5 (Homo …;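 active means inhibition above the mean inhibition across every tested compound plus 3 SD, cut at about 22% in these data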
PfM18AAP inh-2: PfM18AAP inhibitors, malaria aminopeptidase, confirmation, biochemical, QFRET, recombinant enzyme, triplicate; shares compounds with PfM18AAP inh-1; H-Glu-NHMec fluorogenic cleavage; inhibition, % at 7.35 µM; hit rate 28% among 2,400; AID 2170, 2009;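 active means mean inhibition over replicate wells above the hit cutoff set for the earlier primary screen, cut at about 29% in these data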
CTSL1 counter: cathepsin L1 inhibitors, retest, confirmation, counter-screen for PFM18AAP inhibitor project, biochemical, QFRET, triplicate; shares compounds with PfM18AAP inh-1; purified cathepsin L1, Z-Leu-Arg-MCA fluorescence; inhibition, % at 5.96 µM; 2,400 tested, under 10 active; AID 2178, 2009;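 active means average inhibition across replicates above the hit cutoff set in the earlier primary screen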
Target sequence (P07711 whole entry, looked up): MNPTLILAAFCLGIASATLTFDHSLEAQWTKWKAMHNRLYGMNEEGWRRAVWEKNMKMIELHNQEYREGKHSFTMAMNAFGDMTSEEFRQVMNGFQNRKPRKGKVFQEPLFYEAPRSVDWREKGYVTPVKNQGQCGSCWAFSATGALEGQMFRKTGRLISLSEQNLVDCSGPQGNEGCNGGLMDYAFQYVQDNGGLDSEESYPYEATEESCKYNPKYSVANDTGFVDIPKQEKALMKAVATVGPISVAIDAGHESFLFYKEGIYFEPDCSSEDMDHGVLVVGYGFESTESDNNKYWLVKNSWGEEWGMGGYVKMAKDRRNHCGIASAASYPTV
Each line names hits and unclear results; the compound was inactive in the other large screens (follow-up assays come after a bar, where shown).

CCOC(=O)CSc1nc2cc(C(=O)NCC3CCCO3)ccc2c(=O)n1Cc1ccco1 (configuration not stated)	none
COc1cc(C2C(C#N)=C(N)OC3=C2C(=O)CCC3)c([N+](=O)[O-])cc1OC (configuration not stated)	PfM18AAP inh-1 39.7 | PfM18AAP inh-2 inactive | CTSL1 counter inactive
CC(C)Oc1ccc(-c2nn(-c3ccccc3)cc2/C=c2\sc3ncnn3c2=O)cc1	PfM18AAP inh-1 58.5 (no result: Rce1 inh, Granule exo inh, Platelet DG rel, ABHD5 PLIN5 PPI) | PfM18AAP inh-2 inactive | CTSL1 counter inactive
CN(C(=O)c1cccc(NC(=O)Cc2ccc(NC(=O)C3CCCN(C(=O)CCc4ccccc4)C3)cc2)c1)C1CCCC1 (configuration not stated)	none (no result: Rce1 inh, PfM18AAP inh-1, Platelet DG rel)
CCOC(=O)/C(=C/C=C1\Sc2ccccc2N1CC)C(C)=O	PfM18AAP inh-1 43 | PfM18AAP inh-2 inactive | CTSL1 counter inactive
COc1cccc(CNC(=O)C2CCCN(c3nn4c(=O)cc(C)nc4s3)C2)c1 (configuration not stated)	none (no result: Rce1 inh, Platelet DG rel)
Cc1ccc(S(=O)(=O)N2CCCCC2)cc1NC(=O)CNC(C)c1ccc(Cl)c(Cl)c1 (configuration not stated)	none (no result: Rce1 inh, PfM18AAP inh-1, Platelet DG rel)
Cc1ccc(C(=O)CCS(=O)(=O)c2ccc(Br)cc2)cc1	none
Nc1nnc(CC(=O)N/N=C/c2ccc(-c3ccc(F)cc3)o2)s1	none
CC(=O)/C=C\c1ccccc1OC(=O)c1cc2ccccc2oc1=O	none
CC1SC(=S)N(c2ccc(N(C)C)cc2)C1=O (configuration not stated)	PfM18AAP inh-1 33 | PfM18AAP inh-2 inactive | CTSL1 counter inactive
Cc1nnc(NC(=O)CS(=O)(=O)Cc2ccccc2)s1	none
COc1cc(-c2nc(=S)[nH][nH]2)cc(OC)c1OC	PfM18AAP inh-1 35.3 | PfM18AAP inh-2 inactive | CTSL1 counter inactive
CNC(=O)N(O)C1N(C)C(=O)N(CC(=O)OC)C1(C)C (configuration not stated)	PfM18AAP inh-1 36.7 | PfM18AAP inh-2 inactive | CTSL1 counter inactive
Cc1ccccc1OCCCC(=O)NC1CCCCC1	none
COC(=O)CN(n1cnnc1)S(=O)(=O)c1ccc(C)cc1	PfM18AAP inh-1 84 | PfM18AAP inh-2 79 | CTSL1 counter inactive
C(=N\Nc1ccc2nncn2n1)/c1ccco1	PfM18AAP inh-1 34 | PfM18AAP inh-2 inactive | CTSL1 counter inactive
COc1ccc(S(=O)(=O)N(C)C)cc1NC(=O)c1ccc(OCC(=O)N2CCOCC2)c(OC)c1	none (no result: PfM18AAP inh-1)
COc1ccc(-c2nc(S(=O)(=O)c3ccccc3)c(N3CCOCC3)o2)cc1	none
O=C(O)CCC(=O)c1ccc2c(c1)OCCO2	none
COc1ccc(N2C(=O)C(Cl)=C(N3CCOCC3)C2=O)cc1	PfM18AAP inh-1 32.8 | PfM18AAP inh-2 inactive | CTSL1 counter 24.6
Nc1ccc(NS(=O)(=O)c2ccccc2)cc1	none
COc1cc(/C=N/n2c(-c3ccccc3)n[nH]c2=S)cc(OC)c1O	PfM18AAP inh-1 31.8 | PfM18AAP inh-2 inactive | CTSL1 counter inactive
CCC(C(=O)Nc1c[nH]c(=O)[nH]c1=O)c1ccccc1 (configuration not stated)	none
Cc1ccc(CNc2ccc3c(c2)ncn3C(C)(C)C)cc1	PfM18AAP inh-1 33.1 | PfM18AAP inh-2 inactive | CTSL1 counter inactive
O=C(NNc1nc2c(F)cc(F)cc2s1)C1=COCCO1	PfM18AAP inh-1 33 | PfM18AAP inh-2 inactive | CTSL1 counter inactive
O=C(Nc1ccc(C(=O)N2CCCCC2)cc1)c1ccccc1	none (no result: Rce1 inh, PfM18AAP inh-1, Platelet DG rel)
O=C(C1CCCN(S(=O)(=O)c2ccc(Br)s2)C1)N1CCN(c2ccccc2)CC1 (configuration not stated)	none
Nc1nonc1C(=Nc1ccccc1)NO	PfM18AAP inh-1 42.9 | PfM18AAP inh-2 30.8 | CTSL1 counter inactive
CCOC(=O)N1CCN(C(=O)CN(c2cccc(C(F)(F)F)c2)S(=O)(=O)c2ccccc2)CC1	PfM18AAP inh-1 37 | PfM18AAP inh-2 inactive | CTSL1 counter inactive
O=C1c2ccccc2C(=O)N1c1ncn[nH]1	PfM18AAP inh-1 44.2 | PfM18AAP inh-2 inactive | CTSL1 counter inactive
CC(C)N(Cc1nc(COc2ccccc2)no1)Cc1nccn1C	none
Cc1cccc2sc(NNC(=O)C3COc4ccccc4O3)nc12 (configuration not stated)	PfM18AAP inh-1 36 | PfM18AAP inh-2 inactive | CTSL1 counter inactive
Cc1ccccc1-c1nnn(CC(=O)NC(=O)NC2CCCC2)n1	none (no result: Rce1 inh, PfM18AAP inh-1, Platelet DG rel)
O=C(C/C=N\OCc1ccc([N+](=O)[O-])cc1)Nc1ccccc1	PfM18AAP inh-1 33.4 | PfM18AAP inh-2 inactive | CTSL1 counter inactive
O=C(CSc1nc2cc(S(=O)(=O)N3CCOCC3)ccc2o1)Nc1c(F)cccc1F	PfM18AAP inh-1 32 | PfM18AAP inh-2 inactive | CTSL1 counter inactive
O=C(/C=C/c1ccc(O)c(O)c1)OC1C(O)CC(OC(=O)/C=C/c2ccc(O)c(O)c2)(C(=O)O)CC1O (configuration not stated)	PfM18AAP inh-1 76.5 | PfM18AAP inh-2 64.3 | CTSL1 counter inactive
N#Cc1c(-c2ccccc2)[nH]c(=S)[nH]c1=O	PfM18AAP inh-1 33.5 | PfM18AAP inh-2 inactive | CTSL1 counter inactive
CCOc1ccc(C(=O)N2CCCCCC2)cc1	none
COc1cccc(CN2C(=O)N(C(C)C)C(N(O)C(=O)NC(C)C)C2(C)C)c1OC (configuration not stated)	none
COCc1cc(C)nc(SCC(=O)c2ccc(O)c(O)c2)c1C#N	PfM18AAP inh-1 61.9 | PfM18AAP inh-2 39.3 | CTSL1 counter inactive
Cc1ccccc1-n1c(-c2ccncc2)n[nH]c1=S	none (no result: PfM18AAP inh-1)
CCC(=O)c1ccc(OCc2cn(CC(=O)c3ccc(O)cc3)nn2)cc1	none (no result: Rce1 inh, PfM18AAP inh-1, Platelet DG rel)
CN(C)c1ccc(N2C(=O)CSC2=S)cc1	none
CCc1ccc(S(=O)(=O)NC(CC(=O)O)c2ccccc2)cc1 (configuration not stated)	none
COc1cccc(CNC(=O)COC(=O)/C(C#N)=C/c2ccc(N(C)C)cc2)c1	none (no result: Rce1 inh, PfM18AAP inh-1, Platelet DG rel)
Cc1n[nH]c(=S)n(NC(=O)CC(=O)Nn2c(=S)[nH]nc(C)c2=O)c1=O	PfM18AAP inh-1 42 | PfM18AAP inh-2 inactive | CTSL1 counter inactive
Cc1cccc(/C=C/C(=O)c2cc(Br)ccc(=O)c2O)c1	PfM18AAP inh-1 49.4, ABHD5 PLIN5 PPI 22.7 | PfM18AAP inh-2 inactive | CTSL1 counter inactive
CCOC(=O)/C(C#N)=C1/CCCCCN1C	none
Cc1nnc(SCc2cc(=O)[nH]c(=S)[nH]2)s1	PfM18AAP inh-1 46.6 | PfM18AAP inh-2 inactive | CTSL1 counter inactive

Compound activity: PubChem BioAssay, several laboratories
